# Assay outcomes from PubChem.
# A selection: hits, their analogues and other compounds. The true share with any hit is near 7.5%.
# FLuc counter – firefly luciferase modulation, counter-screen for miR-21 project | P08659 | purified FLuc, Km substrates, luminescence inhibition | Potency, µM (top dose mostly 57.5 µM), without a hit: at the top dose activity change, negative = inhibition, most hits filed as inhibitors | 360,000 tested, 6.9% active;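 note: plate controls were vehicle for no effect and reference inhibitor for full effect; nearly all actives have a fitted effect of over 55% in size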
# Target sequence (P08659 whole entry, looked up): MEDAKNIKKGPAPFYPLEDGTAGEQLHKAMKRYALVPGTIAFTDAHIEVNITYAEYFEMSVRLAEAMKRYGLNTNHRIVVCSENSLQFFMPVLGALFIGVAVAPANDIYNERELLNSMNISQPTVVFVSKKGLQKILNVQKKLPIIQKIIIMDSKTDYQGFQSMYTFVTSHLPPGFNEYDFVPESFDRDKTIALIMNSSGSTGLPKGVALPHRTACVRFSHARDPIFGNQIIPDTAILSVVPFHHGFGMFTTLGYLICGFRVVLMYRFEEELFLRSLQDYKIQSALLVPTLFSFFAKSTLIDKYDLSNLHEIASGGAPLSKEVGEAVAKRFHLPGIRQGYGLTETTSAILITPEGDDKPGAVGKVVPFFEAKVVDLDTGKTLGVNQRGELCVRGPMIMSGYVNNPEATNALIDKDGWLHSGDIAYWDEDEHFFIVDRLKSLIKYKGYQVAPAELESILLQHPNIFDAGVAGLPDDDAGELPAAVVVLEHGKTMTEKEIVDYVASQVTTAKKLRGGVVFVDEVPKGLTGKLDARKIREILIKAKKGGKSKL
#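 Purified P. pyralis luciferase (10nM final) with 10uM D-luciferin and 10uM ATP (Km levels) in 50mM Tris acetate pH 7.5, 10mM Mg acetate, 0.01% Tween-20, 0.05% BSA; qHTS 6-point titration, ~60 µM downward; luminescence read.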
# NPC1 prom act – activators of NPC1 promoter; 320,000 tested, 2.4% active; Potency, µM (titrated, usually from 9.22 µM), without a hit: top-dose activation, most hits filed as activators; Huh7 NPC1 promoter luciferase reporter, 24 h; note: % of control where 0% means no effect; nearly all actives have a fitted effect of over 60% in size
#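 Huh7 reporter cells (NPC1 promoter driving luciferase) are dosed with compound for 24 h at 37 °C, 5% CO2; luciferase detection reagent is then added and luminescence measured after 10 min at ambient temperature.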
# KinaseGlo FLuc – counter-screen: inhibitors of Kinase-Glo firefly luciferase; Q27757; Kinase-Glo luciferase, ATP luminescence, 8 min; Potency, µM (highest dose often 38.3 µM), for inactives: at the highest dose activity change, negative = inhibition, usual class: inhibitors; 200,000 tested, 0.28% active; note: % is set by controls: 0 for no effect and ±100 for the full control effect; nearly all actives have a fitted effect of over 60% in size
#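 Kinase-Glo luciferase light output from ATP and luciferin was measured with 10 uM ATP, within the enzyme's linear range. Buffer: 50 mM imidazole pH 7.2, 50 mM KCl, 7 mM MgCl2, 0.01% Tween 20, 0.05% BSA; luminescence read after 8 min at ambient temperature.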
# ELG1 genotox – induces genotoxicity in HEK293T cells with luciferase-tagged ELG1 | HEK293T ELG1-luciferase reporter, luminescence, 16 h | Potency, µM (doses to about 46 µM), inactives show top-dose activity change, positive = activation, usual class: activators | 330,000 tested, 1.3% active | AID 504466; note: % of control where 0% means no effect; nearly all actives have a fitted effect of over 60% in size
#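 Reporter readout depends on ELG1 protein level, which increases with genetic stress. After 16 hr compound exposure at 37 °C, luciferase activity was quantified using ONE-Glo.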
# SMN2 splice up – SMN2 splice variant enhancement | Potency, µM (doses to about 46.1 µM), for the others: top-dose activity change, positive = activation, usual class: activators | 210,000 tested, 2.8% active | HEK293 SMN2-luciferase splicing reporter, luminescence, 30-36 h; note: % of control where 0% means no effect; nearly all actives have a fitted effect of over 55% in size
#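 HEK293 cells carry an SMN2 […]–luciferase reporter in which exon 7 inclusion puts luciferase in frame. Cells were plated 10-12 h before compound addition, then incubated 30-36 h at 37C. ONE-Glo luminescence was read; sodium butyrate at 4.5 mM final served as control.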
# Rab9 prom act – activators of Rab9 promoter | Huh7 Rab9 promoter-luciferase reporter, luminescence, 24 h | Potency, µM (highest dose often 9.22 µM), inactives show top-dose activation, negative = inhibition, most hits filed as activators | 320,000 tested, 2.8% active | AID 485297; note: % of control where 0% means no effect; nearly all actives have a fitted effect of over 60% in size
#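 Cells were plated at 1500 per well in reduced-serum medium with 10% FBS and left 2 h. Compound in DMSO was then added for 24 h at 37 °C. Reporter signal was read by luminescence after 10 min with luciferase detection reagent.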
# An asterisk follows results filed as active; ? = inconclusive; · = no result shown; [ ] = remark or other dose. Calls come from the whole dose curve; as a rule, active = well fitted curve in the direction sought with a large enough effect; inconclusive = small, poorly fitted or top-dose-only effect, or another doubt; inactive = no such curve, though single readings can be large; an effect the other way counts as inactive or inconclusive. Potency is the fitted concentration of half-maximal effect.
SMILES,FLuc counter,NPC1 prom act,KinaseGlo FLuc,ELG1 genotox,SMN2 splice up,Rab9 prom act
Cc1nn2c(=O)cc(COC(=O)c3ccccc3NC(=O)c3cccs3)nc2s1,-1%,·,·,·,·,·
Cc1ccc(CSc2nc3ccncc3n2Cc2nc(-c3ccccc3C)oc2C)cc1,4.8µM*,·,·,·,?,·
Nc1ccc(C(=O)OCCc2ccccc2)cc1,0.6µM*,3.5µM*,·,?,·,3.2µM*
CCN(CC)S(=O)(=O)c1nnc(NC(=O)COc2ccc(Cl)cc2)s1,2.4µM*,·,·,·,·,·
Cc1ccc(OCCn2c(C3CC(=O)N(Cc4ccc(F)cc4)C3)nc3ccccc32)c(C)c1 (stereo not drawn),-7%,·,·,·,·,·
Cc1cnc(NC(=O)COc2ccc3c(c2)CCC3)s1,1.2µM*,0.56µM*,·,0.65µM*,·,?
COc1ccccc1NC(=O)Nc1cccc(C(=O)O)c1,12µM*,?,-6%,1%,-14%,?
CCNC(=S)N/N=C/c1ccccc1[N+](=O)[O-],3%,0%,3%,0%,12%,1%
Nc1nc2c(c(=O)[nH]1)CN(c1ccc(S(N)(=O)=O)cc1)CN2,·,·,1%[7.66 µM],·,3%[9.22 µM],·
COc1ccc(/C=N/Nc2ncnc3sc4c(c23)CCCC4)cc1OC,2.7µM*,11%,-2%,0%,21%,8%
Cc1cc(N2CCCCC2)nc2ccc(NC(=O)/C=C/c3ccccc3Cl)cc12,-3%,·,·,·,-4%,·
O=C(/C=C/c1ccco1)Nc1ccc2c(c1)OCCO2,1.9µM*,2.2µM*,-17%,-5%,8.9µM*,0.63µM*
O=C(NCc1cccnc1)c1cn(-c2ccccc2)nc1-c1ccccc1,21µM*,1%,-3%,-3%,27%,-9%
CCOC(=O)CNC(=O)Nc1nnc(-c2ccc(OCC)cc2)o1,12µM*,23%,0%,8%,-7%,3%
Cc1ccnc(NC(=O)c2ccc(S(=O)(=O)N3CCC(C)CC3)cc2)c1,6.7µM*,-2%,·,0.73µM*,·,-4%
O=C(NCC1CCCO1)c1cc2ccccc2cc1O (stereo not drawn),24µM*,?,·,15%,·,?
O=[N+]([O-])c1cc(/C=N/NC(=S)Nc2ccccc2Cl)ccc1Cl,6%,2%,-1%,-4%,8%,-10%
CC(C)(C)c1ccc(-c2nnc(SCC(=O)c3ccc4c(c3)OCCO4)o2)cc1,24µM*,-2%,-2%,-3%,-40%,-17%
COc1ccc(CCNC(=O)c2ccc(Cn3c(=O)c4ccccc4n(Cc4cccc(Cl)c4)c3=O)cc2)cc1OC,1%,·,·,·,-27%,·
O=C(Nc1ccc(F)c(Cl)c1)c1ccc2c(c1)OCO2,4.8µM*,1.8µM*,·,?,·,1.3µM*
CCc1ccc(NC(=O)Cn2c(=O)n(Cc3ccccc3)c(=O)c3oc4ccccc4c32)cc1,-4%,·,·,·,·,·
Cc1nc(-c2ccc3c(c2)OCCCO3)cs1,7.6µM*,1.8µM*,·,?,·,1.6µM*
CCOc1cccc(/C=C(/C#N)c2nc3ccccc3[nH]2)c1OCC(=O)O,?,-5%,·,0%,·,0%
CC(C)Oc1ccc(CNC(=O)c2ccc(NC(=O)N3CCSc4ncccc43)cc2)cc1,-5%,·,·,·,·,·
O=c1oc2ccccc2c(O)c1/C=N/c1ncccn1,?,2%,?,5%,-27%,3%
CCN(CC)CCN1C(=O)C(=O)/C(=C(/O)c2ccc(OC)cc2)C1c1ccco1 (stereo not drawn),?,15%,·,3%,·,6%
O=C(Nc1nc2c(F)cc(F)cc2s1)c1ccccn1,0.67µM*,0.11µM*,?,9.2µM*,2.8µM*,0.1µM*
Cc1ccc(-c2cc(C(=O)N/N=C/c3c(C)nn(-c4ccccc4)c3C)n[nH]2)s1,11µM*,-12%,0%,-5%,-71%,-15%
Cc1ccc(-c2cn3c(n2)sc2cc(C(=O)NC4CCCCCC4)ccc23)c(C)c1,-1%,·,·,·,·,·
CC1CCN(S(=O)(=O)c2ccc3c(c2)CCN3C(=O)Nc2ccc(Br)cc2F)CC1,0%,·,·,·,4%,·
